Drawing on the supplement of paper PMC10849652, this text covers log2 fold change for 23 targets.

About 7,900 targets were measured; listed, in parts, are those with a hit and a random draw of the rest. About 0.6% of all pairs of compound and target were hits.

UniProt Q96PU8, sequence (Q96PU8 whole entry, looked up): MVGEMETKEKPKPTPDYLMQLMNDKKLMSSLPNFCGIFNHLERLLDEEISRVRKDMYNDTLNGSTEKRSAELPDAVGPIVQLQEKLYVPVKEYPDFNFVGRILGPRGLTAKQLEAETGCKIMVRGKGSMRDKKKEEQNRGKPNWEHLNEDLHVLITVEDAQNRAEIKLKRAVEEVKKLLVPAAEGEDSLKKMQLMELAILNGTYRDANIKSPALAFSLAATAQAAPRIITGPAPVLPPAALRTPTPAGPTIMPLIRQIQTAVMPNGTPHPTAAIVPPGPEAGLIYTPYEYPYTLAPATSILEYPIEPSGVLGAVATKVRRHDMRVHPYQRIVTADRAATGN
UniProt P35998, sequence (P35998 whole entry, looked up): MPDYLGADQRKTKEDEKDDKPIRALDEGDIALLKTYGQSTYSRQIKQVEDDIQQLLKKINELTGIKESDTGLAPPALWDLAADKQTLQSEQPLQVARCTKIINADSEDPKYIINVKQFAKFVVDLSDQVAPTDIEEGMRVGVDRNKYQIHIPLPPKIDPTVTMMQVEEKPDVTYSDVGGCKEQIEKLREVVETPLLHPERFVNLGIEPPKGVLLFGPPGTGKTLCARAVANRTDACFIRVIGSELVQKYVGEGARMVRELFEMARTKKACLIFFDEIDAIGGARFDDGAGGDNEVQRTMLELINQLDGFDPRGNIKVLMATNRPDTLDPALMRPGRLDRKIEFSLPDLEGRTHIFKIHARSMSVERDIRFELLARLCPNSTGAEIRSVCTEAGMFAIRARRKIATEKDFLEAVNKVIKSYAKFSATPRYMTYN
UniProt Q8TAP8, sequence (Q8TAP8 whole entry, looked up): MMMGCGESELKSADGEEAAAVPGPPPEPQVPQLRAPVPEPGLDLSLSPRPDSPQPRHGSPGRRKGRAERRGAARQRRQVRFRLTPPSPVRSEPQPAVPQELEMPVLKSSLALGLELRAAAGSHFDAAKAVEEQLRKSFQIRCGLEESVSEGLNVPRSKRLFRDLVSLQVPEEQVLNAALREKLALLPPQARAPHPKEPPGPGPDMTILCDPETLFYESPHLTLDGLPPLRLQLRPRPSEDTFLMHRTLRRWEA
UniProt Q99541, sequence (Q99541 whole entry, looked up): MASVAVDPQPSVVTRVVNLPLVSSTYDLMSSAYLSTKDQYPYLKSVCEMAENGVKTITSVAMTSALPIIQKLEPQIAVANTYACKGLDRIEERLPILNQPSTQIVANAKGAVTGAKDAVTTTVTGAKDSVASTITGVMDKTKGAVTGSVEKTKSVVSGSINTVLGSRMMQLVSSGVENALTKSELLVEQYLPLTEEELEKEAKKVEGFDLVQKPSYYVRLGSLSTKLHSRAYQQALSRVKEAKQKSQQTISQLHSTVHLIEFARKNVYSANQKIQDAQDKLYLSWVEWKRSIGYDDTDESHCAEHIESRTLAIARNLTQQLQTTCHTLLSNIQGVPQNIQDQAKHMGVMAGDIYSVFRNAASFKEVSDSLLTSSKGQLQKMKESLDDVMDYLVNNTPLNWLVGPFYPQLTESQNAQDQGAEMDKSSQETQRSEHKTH
UniProt Q15121, sequence (Q15121 whole entry, looked up): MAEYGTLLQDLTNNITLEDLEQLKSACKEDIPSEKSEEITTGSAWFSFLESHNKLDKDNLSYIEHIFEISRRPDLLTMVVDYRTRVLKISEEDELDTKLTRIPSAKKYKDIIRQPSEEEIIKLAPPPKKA
UniProt Q9BZL6, sequence (Q9BZL6 whole entry, looked up): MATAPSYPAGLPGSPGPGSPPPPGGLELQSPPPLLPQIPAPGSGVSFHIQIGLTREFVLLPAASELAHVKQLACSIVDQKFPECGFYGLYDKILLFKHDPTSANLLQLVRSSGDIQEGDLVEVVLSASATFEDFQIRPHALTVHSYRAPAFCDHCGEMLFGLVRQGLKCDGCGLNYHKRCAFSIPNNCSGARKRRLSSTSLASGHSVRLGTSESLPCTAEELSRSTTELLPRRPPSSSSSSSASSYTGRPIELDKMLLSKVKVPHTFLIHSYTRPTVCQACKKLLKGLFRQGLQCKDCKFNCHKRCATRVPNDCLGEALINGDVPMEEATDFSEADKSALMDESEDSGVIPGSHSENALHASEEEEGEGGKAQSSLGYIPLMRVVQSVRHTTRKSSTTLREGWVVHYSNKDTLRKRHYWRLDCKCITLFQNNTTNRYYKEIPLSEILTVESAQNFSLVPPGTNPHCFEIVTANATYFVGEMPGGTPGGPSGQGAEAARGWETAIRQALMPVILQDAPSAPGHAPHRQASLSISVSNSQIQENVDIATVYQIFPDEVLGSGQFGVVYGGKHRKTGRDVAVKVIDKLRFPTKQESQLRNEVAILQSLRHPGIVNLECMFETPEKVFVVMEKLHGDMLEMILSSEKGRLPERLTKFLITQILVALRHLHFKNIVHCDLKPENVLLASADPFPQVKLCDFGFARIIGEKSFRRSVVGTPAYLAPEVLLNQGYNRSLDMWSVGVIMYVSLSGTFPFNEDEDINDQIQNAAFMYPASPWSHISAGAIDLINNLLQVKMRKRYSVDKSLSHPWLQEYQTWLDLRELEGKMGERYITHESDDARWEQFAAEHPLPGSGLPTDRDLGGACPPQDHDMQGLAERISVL
UniProt Q05209, sequence (Q05209 whole entry, looked up): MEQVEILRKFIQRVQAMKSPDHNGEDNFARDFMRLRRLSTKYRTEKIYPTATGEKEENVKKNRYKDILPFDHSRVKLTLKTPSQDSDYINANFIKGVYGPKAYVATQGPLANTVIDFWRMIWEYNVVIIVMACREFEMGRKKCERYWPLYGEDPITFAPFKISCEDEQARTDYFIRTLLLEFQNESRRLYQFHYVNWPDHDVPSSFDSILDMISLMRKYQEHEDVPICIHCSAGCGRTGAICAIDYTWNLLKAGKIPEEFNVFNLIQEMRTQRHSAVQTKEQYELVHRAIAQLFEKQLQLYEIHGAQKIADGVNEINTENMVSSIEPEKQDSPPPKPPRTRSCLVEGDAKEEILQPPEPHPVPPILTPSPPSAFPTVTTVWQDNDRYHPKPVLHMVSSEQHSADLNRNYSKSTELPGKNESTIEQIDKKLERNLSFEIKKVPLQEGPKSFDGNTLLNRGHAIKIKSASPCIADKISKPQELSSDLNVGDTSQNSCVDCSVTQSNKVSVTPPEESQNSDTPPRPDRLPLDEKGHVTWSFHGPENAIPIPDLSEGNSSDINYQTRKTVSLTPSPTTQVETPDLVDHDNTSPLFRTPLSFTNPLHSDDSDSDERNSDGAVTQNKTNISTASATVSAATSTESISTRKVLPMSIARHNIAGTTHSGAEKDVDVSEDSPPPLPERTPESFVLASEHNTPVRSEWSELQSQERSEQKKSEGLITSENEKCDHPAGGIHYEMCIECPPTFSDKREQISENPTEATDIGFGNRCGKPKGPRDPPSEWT
UniProt Q99575, sequence (Q99575 whole entry, looked up): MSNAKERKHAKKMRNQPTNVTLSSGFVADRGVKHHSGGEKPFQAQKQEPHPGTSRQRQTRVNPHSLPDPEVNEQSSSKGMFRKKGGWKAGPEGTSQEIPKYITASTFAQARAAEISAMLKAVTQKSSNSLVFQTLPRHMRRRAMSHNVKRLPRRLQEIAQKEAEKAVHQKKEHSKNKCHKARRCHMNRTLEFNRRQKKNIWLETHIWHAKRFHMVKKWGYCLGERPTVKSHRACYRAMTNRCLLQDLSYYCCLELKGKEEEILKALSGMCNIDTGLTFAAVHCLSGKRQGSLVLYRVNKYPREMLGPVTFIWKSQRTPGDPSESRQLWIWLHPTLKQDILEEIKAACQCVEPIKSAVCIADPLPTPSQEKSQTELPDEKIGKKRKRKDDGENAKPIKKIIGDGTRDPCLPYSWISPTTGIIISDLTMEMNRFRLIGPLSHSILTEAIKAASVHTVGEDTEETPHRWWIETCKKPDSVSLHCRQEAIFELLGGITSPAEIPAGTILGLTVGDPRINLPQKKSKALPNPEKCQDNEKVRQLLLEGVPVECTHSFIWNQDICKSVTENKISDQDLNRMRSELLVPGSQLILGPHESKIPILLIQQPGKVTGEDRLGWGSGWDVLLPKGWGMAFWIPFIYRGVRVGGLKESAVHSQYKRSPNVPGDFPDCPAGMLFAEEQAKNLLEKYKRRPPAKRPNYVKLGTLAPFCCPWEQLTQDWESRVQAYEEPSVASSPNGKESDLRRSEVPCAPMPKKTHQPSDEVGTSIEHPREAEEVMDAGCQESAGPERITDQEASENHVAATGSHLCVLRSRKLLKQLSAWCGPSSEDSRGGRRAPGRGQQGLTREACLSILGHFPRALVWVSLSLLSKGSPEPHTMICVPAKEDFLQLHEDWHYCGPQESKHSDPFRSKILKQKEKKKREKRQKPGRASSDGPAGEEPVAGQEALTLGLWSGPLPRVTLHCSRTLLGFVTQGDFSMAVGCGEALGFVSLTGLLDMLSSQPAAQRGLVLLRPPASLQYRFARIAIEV
UniProt Q5VTL8, sequence (Q5VTL8 whole entry, looked up): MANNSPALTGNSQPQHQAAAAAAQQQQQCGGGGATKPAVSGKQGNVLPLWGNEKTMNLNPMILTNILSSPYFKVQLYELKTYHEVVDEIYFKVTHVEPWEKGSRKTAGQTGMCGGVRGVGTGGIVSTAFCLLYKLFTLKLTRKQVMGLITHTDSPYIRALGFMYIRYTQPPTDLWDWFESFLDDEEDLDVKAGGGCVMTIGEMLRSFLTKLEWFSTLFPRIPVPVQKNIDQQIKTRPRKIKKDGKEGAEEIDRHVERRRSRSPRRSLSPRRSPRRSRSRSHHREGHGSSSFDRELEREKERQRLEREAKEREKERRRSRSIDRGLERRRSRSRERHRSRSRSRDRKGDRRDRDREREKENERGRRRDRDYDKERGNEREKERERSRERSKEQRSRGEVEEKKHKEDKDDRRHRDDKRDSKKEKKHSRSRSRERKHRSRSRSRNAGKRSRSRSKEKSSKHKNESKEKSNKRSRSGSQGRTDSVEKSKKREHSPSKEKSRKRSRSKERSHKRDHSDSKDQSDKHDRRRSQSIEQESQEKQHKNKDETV

Compound in this assay: CC(C)N(C[C@H]1O[C@@H](n2cnc3c(N)ncnc32)[C@H](O)[C@@H]1O)[C@H]1C[C@@H](CCc2nc3cc(C(C)(C)C)ccc3[nH]2)C1 [pinometostat]
The assay is described as follows: log2 fold change, soluble protein after heating vs DMSO (PISA); higher = thermal stabilisation; K562 cells, 10 uM, 30 min; active = over 0.2 and 3.5 SD of the protein, either way, in both replicates (recomputed). In short, it runs like this:
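Aliquots of K562 cells (2×10^6 cells/mL) treated with 10 μM compound for 30 min were heated for 3 min over 48°C-58°C. After pooling and extraction in PBS with 0.5% NP-40 at 4°C, soluble protein from a 21,000xg, 90 min spin was quantified by TMTpro 16plex LC-MS/MS with channel sums equalised. Thermal stability is expressed against control samples, from duplicates, as a log2 fold change.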
Turning to PSMC2 (UniProt P35998), the log2 fold change is 0.033 (inactive).
Under PSMB6 (UniProt P28072) stands -0.053 (inactive); under PRKD2 isoform 3 (UniProt Q9BZL6), 0.056 (inactive).
Under QKI (UniProt Q96PU8) stands -0.026 (inactive); under PKN1 isoform 2 (UniProt Q16512), 0.057 (inactive); under PRPF38B (UniProt Q5VTL8), -0.029 (inactive).
With PTPN12 (UniProt Q05209), the log2 fold change was 0.045 (inactive).
The figure for PDCD6 (UniProt O75340) is 0.005 (inactive).
Take PPOX (UniProt P50336): the log2 fold change was -0.039 (inactive).
The figure for POP1 (UniProt Q99575) is 0.003 (inactive); for PIKFYVE (UniProt Q9Y2I7) it is 0.006 (inactive).
For the target PPP1R35 (UniProt Q8TAP8), the log2 fold change is -0.021 (inactive).
Under PSMB4 (UniProt P28070) stands 0.03 (inactive); under PLIN2 (UniProt Q99541), 0.007 (inactive); under PCNT (UniProt O95613), 0.069 (inactive).
Under PSMD13 (UniProt Q9UNM6) stands 0.09 (inactive).
The figure for PEA15 isoform 2 (UniProt Q15121) is -0.004 (inactive); for PARG (UniProt Q86W56) it is 0.059 (inactive); for PDLIM7 (UniProt Q9NR12) it is -0.019 (inactive).
On to PEX13 (UniProt Q92968), for which the log2 fold change is -0.032 (inactive).
The figure for PRKCD (UniProt Q05655) is 0.017 (inactive); for PSMC5 (UniProt P62195) it is 0.021 (inactive).
Under PCBP1 (UniProt Q15365) stands -0.003 (inactive).
